Compounds with a hit are over-represented: about 6.5% of the library has one in this group of screens.
Autofluor 339: intrinsic fluorescence of library compounds, ex339/em460 – biochemical, MLSMR library, data from DPM-DC assay, artefact control, profiling panel. fluorescence fold increase at 10 µM. actives 5.5% (n = 65,000). compound autofluorescence, ex339/em460 nm, NADH buffer; stronger effect = higher value; 1 = no-compound wells, NADH background;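 active = at 10 µM, mean starting fluorescence two-fold or more over control wells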;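 also: signal is the first read of a kinetic run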
PMK inhibit: S. pneumoniae PMK inhibition; actives 0.49% (n = 65,000); purified PMK, PK/LDH-coupled NADH absorbance 340 nm; inhibition, % at 10 µM;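 active = top-ranked compounds by inhibition in the single 10 µM screen, taking a fixed number of the strongest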;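 also: 0% = full reaction with DMSO carrier and 100% = background rate without enzyme reaction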
NADH coupling: inhibitors of enzymes used to reach an NAD/NADH endpoint | coupled PK/LDH NADH assays, four targets | AID 774 | actives 0.02% (n = 65,000) | IC50, µM (highest dose often 10 µM), for the others: at the top dose inhibition;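 active = single-dose screening hits from any of four coupled enzyme assays that gave an IC50 when retested across doses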;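 also: the DPM-DC format reads NADH fluorescence rather than 340 nm absorbance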
Spn MK inh: inhibitors of Streptococcus pneumoniae mevalonate kinase. inhibition, % at 10 µM. purified MK, PK/LDH-coupled NADH absorbance 340 nm. actives 0.48% (n = 65,000). AID 555;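 active = ranked among the strongest by inhibition in the single 10 µM screen, a fixed top-ranked set picked for dose follow-up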
A340 absorber: compounds absorbing at 340 nm; 65,000 tested, under 10 active; compound absorbance at 340 nm, fold over control; fold change at 10 µM; AID 708;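 active = at 10 µM dose, initial 340 nm absorbance at least 2 fold that of control wells; inactive = change under 2 fold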;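 also: initial absorbance extrapolated from kinetic A340 decline of NADH oxidation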
DPM-DC inhibit: S. pneumoniae DPM-DC inhibition; calls only at 10 µM; AID 556; purified DPM-DC, PK/LDH coupled NADH fluorescence; actives 0.49% (n = 65,000);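 active = the 320 compounds with the highest percent inhibition in the single-dose primary screen, excluding strongly autofluorescent ones, cut at about 32% in these data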;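 also: kinetic rate of NADH fluorescence loss reporting ADP formed by the decarboxylase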
An asterisk follows results filed as active; i = inactive; . = no result shown; + = active, no number; [ ] = remark or other dose.

SMILES	Autofluor 339	PMK inhibit	NADH coupling	Spn MK inh	A340 absorber	DPM-DC inhibit
COC(=O)Cc1c(C)c2cc(Cl)c(OC(=O)c3ccco3)cc2oc1=O	2.1*	2	7%	12	1.1	.
O=C(c1cccs1)N(CCO)Cc1cc2cc3c(cc2[nH]c1=O)OCCO3	2.5*	1	7%	0	1.1	i
O=C(c1ccc(=O)[nH]c1)N(Cc1ccco1)C1(C(=O)NC2CCCC2)CCCCC1	0.96	5	2%	6	0.99	i
N#Cc1c(-c2cccs2)cc(-c2cccnc2)nc1N	3.8*	3	2%	0	1.1	.
COCCn1c(CNc2ccc(F)cc2)nnc1SCC(=O)Nc1ccc(OC)cc1OC	1.1	15	8%	8	1	i
O=C(Nc1cccc2ccccc12)OC1C=CS(=O)(=O)C1 (stereo not drawn)	1.1	11	8%	8	1	i
N#Cc1nc(-c2ccco2)oc1NCCCN1CCOCC1	3.6*	9	8%	7	1.1	.
COc1ccc(NC(=O)c2ccco2)cc1NC(=O)c1ccc(Br)o1	1.1	9	11%	9	1.1	i
CCOC(=O)c1[nH]c2ccc(OCC)cc2c1NC(=O)CN1CCN(c2ccccc2)CC1	3.2*	8	3%	2	1.1	i

Screens from PubChem.
